From PubChem BioAssay AID1159580 (chemical genetic matrix, 2015)
Out of some 5,500 compounds screened, about 2,000 (36%) were called active. Another 18% or so got no clear call; they are omitted. Cut-off read from the data, not from the text of the source: active = normalized growth mostly below about 0.91 (no sharp cut-off); inconclusive = no clear call, values can overlap the other calls; inactive = mostly above about 0.92. The list shows a part of the results.

Assay: chemical genetic growth profiling, strain panel (AID 1159580);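 note: tested at 20 µM; growth read once vehicle control cultures reached saturation at 30 °C; 1 = growth at the plate median or of vehicle wells; lower values mean less growth of the strain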
Settings: growth OD

Measured: normalized growth

COC(=O)COc1ccc(C(C)=O)cc1
inactive: S. cerevisiae deletion strains, locus YAL013W, strain DEP1, stronger effect = lower value 1.01 | S. cerevisiae deletion strains, locus YBR229C, strain ROT2, stronger effect = lower value 0.988 | S. cerevisiae deletion strains, locus YDL101C, strain DUN1, stronger effect = lower value 0.96 | S. cerevisiae deletion strains, locus YDR150W, strain NUM1, stronger effect = lower value 0.977 | S. cerevisiae deletion strains, locus YEL061C, strain CIN8, stronger effect = lower value 1.01 | S. cerevisiae deletion strains, locus YGR078C, strain PAC10, stronger effect = lower value 1 | S. cerevisiae deletion strains, locus YGR229C, strain SMI1, stronger effect = lower value 0.992 | S. cerevisiae deletion strains, locus YHR030C, strain SLT2, stronger effect = lower value 1.02 | S. cerevisiae deletion strains, locus YHR087W, strain rtc3, stronger effect = lower value 1 | S. cerevisiae deletion strains, locus YJR043C, strain POL32, stronger effect = lower value 1.01 | S. cerevisiae deletion strains, locus YJR075W, strain HOC1, stronger effect = lower value 0.984 | S. cerevisiae deletion strains, locus YLR039C, strain RIC1, stronger effect = lower value 0.974 | S. cerevisiae deletion strains, locus YLR058C, strain SHM2 (second series), stronger effect = lower value 1 | S. cerevisiae deletion strains, locus YLR085C, strain ARP6, stronger effect = lower value 1.01 | S. cerevisiae deletion strains, locus YLR262C, strain YPT6, stronger effect = lower value 0.975 | S. cerevisiae deletion strains, locus YML094W, strain GIM5, stronger effect = lower value 0.952 | S. cerevisiae deletion strains, locus YMR219W, strain ESC1, stronger effect = lower value 1.01 | S. cerevisiae deletion strains, locus YMR263W, strain SAP30, stronger effect = lower value 1 | S. cerevisiae deletion strains, locus YNL153C, strain GIM3, stronger effect = lower value 1 | S. cerevisiae deletion strains, locus YNL298W, strain CLA4 (second series), stronger effect = lower value 0.977 | S. cerevisiae deletion strains, locus YNL322C, strain KRE1, stronger effect = lower value 0.991 | S. cerevisiae deletion strains, locus YNR030W, strain Alg12, stronger effect = lower value 0.98 | S. cerevisiae deletion strains, locus YOL006C, strain TOP1, stronger effect = lower value 0.999 | S. cerevisiae deletion strains, locus YPL055C, strain LGE1, stronger effect = lower value 0.992 | S. cerevisiae deletion strains, locus YPL241C, strain CIN2, stronger effect = lower value 1.07 | S. cerevisiae deletion strains, locus YPR135W, strain CTF4, stronger effect = lower value 0.935 | S. cerevisiae strains, strain wild type, stronger effect = lower value 0.99
